PRMT1 FP inh: PRMT1 (human) inhibition, primary screen. Q99873. recombinant PRMT1, activity-based probe fluorescence polarization. inhibition, % at 2.79 µM. 1.3% of 370,000 active;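 active = inhibition above about 21% made by adding two undisclosed values, limit read from the data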
rCAG RNA binder: molecules binding r(CAG) RNA repeats; r(CAG) RNA repeat, TO-PRO-1 dye displacement fluorescence; 1.3% of 370,000 active; inhibition, % at 3 µM; AID 651821;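 active = inhibition above the plate cutoff, the mean of all test compounds on that plate plus 3 SD, cut at about 35% in these data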;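 also: higher means more dye released from RNA so lower well fluorescence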
TLR4-MyD88 BLA: blocks binding of human TLR4 to MyD88; O00206+Q99836; HeLa CL3-4 TLR4/MyD88 BLA complementation, FRET ratio; inhibition, % at 8.4 µM; 0.18% of 200,000 active; AID 861; in the data active = inhibition above about 25%
ABHD5 PLIN5 PPI: inhibitors of human ABHD5-perilipin-5 interaction; Q00G26+Q8WTS1; Split G. princeps luciferase complementation, luminescence, 4 h; inhibition, % at 4 µM; 0.78% of 360,000 active;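 active = inhibition above the mean inhibition across every tested compound plus 3 SD, cut at about 22% in these data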
TLR9-MyD88 inh: blocks human TLR9 binding to MyD88. 0.21% of 340,000 active. AID 504734. Q9NR96+Q99836. inhibition, % at 4.98 µM. CHO BLA complementation TLR9-MyD88, CCF4 FRET ratio;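 active = inhibition above the mean over all tested compounds plus 3 SD, cut at about 21% in these data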
NOD2-RIPK2 inh: NOD2-RIPK2 protein interaction inhibition; CHO BLA complementation NOD2-RIPK2, CCF4 ratio; 0.38% of 360,000 active; AID 624267; inhibition, % at 4.98 µM; in the data active = inhibition above about 21%
ABHD5-PLIN5 conf: confirmation of human ABHD5-PLIN5 interaction inhibitors | inhibition, % at 4 µM | 67% of 2,200 active | shares compounds with ABHD5 PLIN5 PPI | biochemical ABHD5-PLIN5 interaction, luminescence; in the data active = inhibition above about 23%
HNF4 split-luc: counter-screen for ABHD5-PLIN5 inhibitors: HNF4 split-luciferase; shares compounds with ABHD5 PLIN5 PPI; AID 651674; 77% of 2,200 active; inhibition, % at 4 µM; HNF4 dimerization, luminescence, biochemical;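 active = mean inhibition across replicate wells exceeding the computed hit threshold, cut at about 13% in these data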;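 also: light from luciferase halves that rejoin when HNF4 fusion proteins dimerize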
Target sequence (P41235 whole entry, looked up, the tested form may be a part): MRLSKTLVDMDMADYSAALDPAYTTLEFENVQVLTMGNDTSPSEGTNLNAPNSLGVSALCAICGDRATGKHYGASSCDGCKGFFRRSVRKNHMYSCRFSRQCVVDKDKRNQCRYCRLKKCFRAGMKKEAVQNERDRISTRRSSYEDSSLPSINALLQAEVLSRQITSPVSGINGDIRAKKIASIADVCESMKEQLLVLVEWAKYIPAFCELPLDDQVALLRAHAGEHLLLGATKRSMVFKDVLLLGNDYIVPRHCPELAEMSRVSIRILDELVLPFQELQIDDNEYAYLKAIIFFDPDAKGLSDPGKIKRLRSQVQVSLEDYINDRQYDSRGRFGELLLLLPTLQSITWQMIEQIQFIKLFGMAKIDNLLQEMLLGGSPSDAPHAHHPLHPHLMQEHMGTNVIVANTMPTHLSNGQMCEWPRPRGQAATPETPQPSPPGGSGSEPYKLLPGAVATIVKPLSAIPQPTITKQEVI
NOD2 RIPK2 conf: confirmation of human NOD2-RIPK2 interaction inhibitors; shares compounds with NOD2-RIPK2 inh; 70% of 1,200 active; inhibition, % at 4.98 µM; CHO cells, NOD2-RIPK2 BLA complementation, CCF4 FRET; AID 624370;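 active = mean inhibition across replicates above a set limit taken from the earlier primary screen, cut at about 21% in these data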
BLA counter: counter-screen for NOD2-RIPK2 interaction inhibitors: BLA reporter; shares compounds with NOD2-RIPK2 inh; CHO BLA reporter, CCF4 FRET ratio, counterscreen; inhibition, % at 4.98 µM; 57% of 1,200 active; AID 624371;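 active = mean inhibition above the low-control mean inhibition plus three low-control SD, cut at about 11% in these data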
Of the large screens only hits and unclear results are named; the others gave an inactive call (follow-up assays come after a bar, where shown). Only some compounds are listed: those with a hit (about 3.3% of all), similar ones and a draw of the others.

O=C(CN1C(=O)/C(=C\c2cccc(Br)c2)Oc2ccccc21)NCCCN1CCOCC1	ABHD5 PLIN5 PPI 29 (no result: TLR4-MyD88 BLA) | ABHD5-PLIN5 conf inactive | HNF4 split-luc inactive
CNC(=S)N(CCc1c(C)[nH]c2ccc(C)cc12)Cc1ccco1	ABHD5 PLIN5 PPI 31.4 | ABHD5-PLIN5 conf inactive | HNF4 split-luc inactive
O=[N+]([O-])/C=C\c1ccc(N2CCOCC2)cc1	ABHD5 PLIN5 PPI 65, NOD2-RIPK2 inh 45 (no result: TLR4-MyD88 BLA) | ABHD5-PLIN5 conf 88 | HNF4 split-luc 89 | NOD2 RIPK2 conf 43 | BLA counter inactive
COC(=O)c1sccc1NC(=O)c1ccc(OC)cc1OC	none
Oc1c(C(Nc2nc3ccccc3s2)c2ccco2)ccc2cccnc12 (centres undefined)	ABHD5 PLIN5 PPI 44.6 | ABHD5-PLIN5 conf inactive | HNF4 split-luc 13.6
COC(=O)c1ccc(Cn2cc(/C=C\[N+](=O)[O-])c3ccccc32)o1	ABHD5 PLIN5 PPI 43 (no result: TLR4-MyD88 BLA) | ABHD5-PLIN5 conf 88 | HNF4 split-luc 46
Cc1ccc(-c2nc3c(c(=O)c4ccccc4n3C)c(=O)n2Cc2ccco2)cc1	PRMT1 FP inh 22.5, ABHD5 PLIN5 PPI 37.2 (no result: TLR4-MyD88 BLA) | ABHD5-PLIN5 conf inactive | HNF4 split-luc 13.4
Cc1cccc(Cn2cc(/C=C/[N+](=O)[O-])c3ccccc32)c1	ABHD5 PLIN5 PPI 25 | ABHD5-PLIN5 conf 91 | HNF4 split-luc 86
CCOC(=O)c1sc(N(Cc2ccccc2)C(=O)CSc2ncn[nH]2)nc1C	none
CCCCCCCCCCCCCCCCn1cc[n+](C)c1	ABHD5 PLIN5 PPI 32.1 | ABHD5-PLIN5 conf inactive | HNF4 split-luc inactive
O=[N+]([O-])/C=C/c1cn(Cc2ccc(Cl)cc2)c2ccccc12	ABHD5 PLIN5 PPI 45, NOD2-RIPK2 inh 21 | ABHD5-PLIN5 conf 98 | HNF4 split-luc 83 | NOD2 RIPK2 conf 38 | BLA counter inactive
Nc1c(-c2ccc(F)c(F)c2)nc2ncccn12	none (no result: TLR4-MyD88 BLA, TLR9-MyD88 inh)
COc1ccc(OCc2cn(CC(=O)c3ccc(O)cc3)nn2)cc1	ABHD5 PLIN5 PPI 23.6 (no result: TLR4-MyD88 BLA) | ABHD5-PLIN5 conf 60.1 | HNF4 split-luc 30.2
O=[N+]([O-])c1ccc(N2CCc3ccccc3C2)cc1	ABHD5 PLIN5 PPI 31 (no result: TLR4-MyD88 BLA) | ABHD5-PLIN5 conf 60 | HNF4 split-luc 58
Cc1cc(C)c2nc3sc(=Cc4ccc(-c5ccccc5C(=O)O)o4)c(=O)n3c2c1	none (no result: TLR4-MyD88 BLA, TLR9-MyD88 inh)
Cc1cccc(NC(=S)N(CCCN2CCOCC2)Cc2cn(C)c3ccccc23)c1	ABHD5 PLIN5 PPI 23.3 | ABHD5-PLIN5 conf inactive | HNF4 split-luc inactive
O=C(CSc1ccccc1)NC1=NCCS1	none (no result: TLR4-MyD88 BLA)
O=C(CSc1ccc(Cl)cc1)Nc1ccc(-c2nc3ccccc3[nH]2)cc1	none
Cc1ccc(S(=O)(=O)NCc2ccccc2)cc1C(=O)N1CCCCCCC1	none (no result: TLR4-MyD88 BLA)
O=C(CCl)Nc1nc(-c2ccco2)c(-c2ccco2)s1	PRMT1 FP inh 32, ABHD5 PLIN5 PPI 37 | ABHD5-PLIN5 conf 36 | HNF4 split-luc 54
N#C/C(=C/c1ccc(N2CCOCC2)o1)c1ccc(Cl)cc1	ABHD5 PLIN5 PPI 60.5 | ABHD5-PLIN5 conf 51.7 | HNF4 split-luc 106.4
O=c1[nH]c(=O)n(C2OC(CO)C(O)C(O)C2O)cc1F (centres undefined)	none (no result: TLR4-MyD88 BLA, ABHD5 PLIN5 PPI, TLR9-MyD88 inh, NOD2-RIPK2 inh)
CCCCn1c(N)c(N(CC(C)C)C(=O)CN2C(=O)NC3(CCC(C(C)(C)CC)CC3)C2=O)c(=O)[nH]c1=O (centres undefined)	none (no result: TLR4-MyD88 BLA)
CC(C)C[C@@H](CNCC(=O)[C@H](Cc1ccccc1)NC(=O)c1[nH]cnc1C(=O)N[C@H](CN)CC(C)C)NC(=O)c1nc[nH]c1C(=O)N[C@@H](CC(=O)O)C(=O)O	none (no result: TLR4-MyD88 BLA)
CC[C@]1(C(=O)OC)[C@H]2C(=O)N(C)C(=O)[C@H]2[C@H]2CN=C(SC)N21	none (no result: TLR4-MyD88 BLA)
CCOc1ccc(NC(=S)N(CCCN2CCOCC2)Cc2cn(C)c3ccccc23)cc1	none
O=[N+]([O-])c1cc(Cc2ccccc2)cc(C=Nc2ccc(N3CCOCC3)cc2)c1O	none (no result: PRMT1 FP inh, rCAG RNA binder)
O=C1NC(=S)S/C1=C/c1ccc(N2CCOCC2)o1	ABHD5 PLIN5 PPI 44.0 (no result: PRMT1 FP inh, rCAG RNA binder) | ABHD5-PLIN5 conf 41.9 | HNF4 split-luc 106.3
O=[N+]([O-])c1cc(S(=O)(=O)C(F)(F)F)ccc1Sc1nc2ccccc2[nH]1	ABHD5 PLIN5 PPI 54 | ABHD5-PLIN5 conf 59 | HNF4 split-luc 79
COc1ccc(NC(=O)CSCc2ccc(C#N)cc2)c(OC)c1	none (no result: TLR4-MyD88 BLA)
CN(C)c1ccc(/C=C/c2ccc3ccccc3[n+]2C)cc1	ABHD5 PLIN5 PPI 29 | ABHD5-PLIN5 conf 23 | HNF4 split-luc 30
C=CCN1CC(=O)N2C(c3ccccc3)c3[nH]c4ccccc4c3C[C@H]2C1=O (some centres undefined)	none (no result: TLR4-MyD88 BLA)
N#CC(C#N)=Cc1ccc(-c2ccc(S(=O)(=O)N=C(N)N)cc2)o1	ABHD5 PLIN5 PPI 27.6 | ABHD5-PLIN5 conf 41.1 | HNF4 split-luc 34.8
CCCOC(=O)Cn1cnc2scc(-c3ccc(C)cc3)c2c1=O	none (no result: TLR4-MyD88 BLA)
Cc1ccc(/C=C/C(=O)c2cc(Br)ccc2OC(=O)c2ccco2)cc1	ABHD5 PLIN5 PPI 73.5 | ABHD5-PLIN5 conf 95.0 | HNF4 split-luc 73.6
CC(=O)c1ccc(O)c(CC=C(C)C)c1O	none (no result: TLR4-MyD88 BLA)
O=c1[nH]cnc(O)c1C1C=CC=CC=C1	ABHD5 PLIN5 PPI 49.9 (no result: TLR4-MyD88 BLA) | ABHD5-PLIN5 conf 32.3 | HNF4 split-luc 48.7
Cc1ccc(S(=O)(=O)N2CCN(C(=O)COC(=O)CNC(=O)c3ccccc3F)CC2)c(C)c1	none (no result: TLR4-MyD88 BLA)
O=C(c1ccc(Cl)cc1)c1ccc(CN2C(=O)c3ccccc3C2=O)o1	none
Cc1ccc(N2CC(C(=O)Nc3ccc(C)c(S(=O)(=O)N(C)C)c3)CC2=O)cc1 (centres undefined)	none
O=c1c2ccccc2sc2nc(C3CCCCC3)n(Cc3ccco3)c(=O)c12	ABHD5 PLIN5 PPI 26.4 | ABHD5-PLIN5 conf 36.5 | HNF4 split-luc 42.6
BrC(=C\c1ccccc1)/C=N/n1cnnc1	ABHD5 PLIN5 PPI 38 | ABHD5-PLIN5 conf 42 | HNF4 split-luc 45
O=C(CSc1nccn(-c2ccc(F)c(F)c2)c1=O)NC1CCCC1	none (no result: TLR4-MyD88 BLA)
